The campaign covered roughly 5,500 compounds. About 2,000 (36%) were called active. Roughly 18% stayed inconclusive and do not appear here. Cut-off read from the data, not from the text of the source: active = normalized growth mostly below about 0.91 (no sharp cut-off); inconclusive = no clear call, values can overlap the other calls; inactive = mostly above about 0.92. This is one part of the list.
Experiment: chemical genetic growth profiling, strain panel (AID 1159580);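 note: tested at 20 µM; growth read once vehicle control cultures reached saturation at 30 °C; 1 = growth at the plate median or of vehicle wells; lower values mean less growth of the strain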
Settings: growth OD

Measured: normalized growth

C=C[C@@]1(C)CC(=O)[C@@]2(O)[C@](C)(O1)[C@@H](OC(C)=O)[C@@H](O)C1C(C)(C)CC[C@H](O)[C@@]12C (some centres not stated)
inactive: S. cerevisiae deletion strains, locus YJR075W, strain HOC1, hits give low values 0.997 | S. cerevisiae deletion strains, locus YKL009W, strain mrt4, hits give low values 0.964 | S. cerevisiae deletion strains, locus YKL068W, hits give low values 0.992 | S. cerevisiae deletion strains, locus YKL085W, strain MDH1 (second series), hits give low values 0.966 | S. cerevisiae deletion strains, locus YKL085W, strain MDH1, hits give low values 0.966 | S. cerevisiae deletion strains, locus YKL160W, strain elf1, hits give low values 0.963 | S. cerevisiae deletion strains, locus YKL190W, strain CNB1, hits give low values 0.99 | S. cerevisiae deletion strains, locus YKR001C, strain vps1, hits give low values 0.984 | S. cerevisiae deletion strains, locus YKR026C, strain gcn3, hits give low values 0.997 | S. cerevisiae deletion strains, locus YKR091W, strain srl3, hits give low values 0.971 | S. cerevisiae deletion strains, locus YLL001W, strain dnm1, hits give low values 1.02 | S. cerevisiae deletion strains, locus YLL026W, hits give low values 0.964 | S. cerevisiae deletion strains, locus YLL041C, strain sdh2, hits give low values 0.969 | S. cerevisiae deletion strains, locus YLR027C, strain aat2, hits give low values 0.98 | S. cerevisiae deletion strains, locus YLR039C, strain RIC1, hits give low values 0.939 | S. cerevisiae deletion strains, locus YLR058C, strain SHM2, hits give low values 0.982 | S. cerevisiae deletion strains, locus YLR102C, strain apc9, hits give low values 0.974 | S. cerevisiae deletion strains, locus YLR113W, strain HOG1, hits give low values 0.955 | S. cerevisiae deletion strains, locus YLR221C, strain rsa3, hits give low values 1.03 | S. cerevisiae deletion strains, locus YLR258W, strain gsy2, hits give low values 0.965 | S. cerevisiae deletion strains, locus YLR262C, strain YPT6 (second series), hits give low values 0.968 | S. cerevisiae deletion strains, locus YLR262C, strain YPT6, hits give low values 0.894 | S. cerevisiae deletion strains, locus YLR268W, strain sec22, hits give low values 1.07 | S. cerevisiae deletion strains, locus YLR320W, strain mms22, hits give low values 1.01 | S. cerevisiae deletion strains, locus YLR330W, strain CHS5, hits give low values 0.989 | S. cerevisiae deletion strains, locus YLR342W, strain FKS1 (second series), hits give low values 0.987 | S. cerevisiae deletion strains, locus YLR342W, strain FKS1, hits give low values 0.991 | S. cerevisiae deletion strains, locus YLR357W, strain rsc2, hits give low values 0.987 | S. cerevisiae deletion strains, locus YLR370C, strain arc18, hits give low values 0.978 | S. cerevisiae deletion strains, locus YLR371W, strain rom2, hits give low values 0.968 | S. cerevisiae deletion strains, locus YLR384C, strain iki3, hits give low values 0.993 | S. cerevisiae deletion strains, locus YLR418C, strain cdc73, hits give low values 0.99 | S. cerevisiae deletion strains, locus YML016C, strain PPZ1, hits give low values 0.991 | S. cerevisiae deletion strains, locus YML032C, strain rad52, hits give low values 1.01 | S. cerevisiae deletion strains, locus YML120C, strain ndi1, hits give low values 0.989 | S. cerevisiae deletion strains, locus YML124C, strain tub3, hits give low values 0.983 | S. cerevisiae deletion strains, locus YMR058W, strain fet3, hits give low values 0.982 | S. cerevisiae deletion strains, locus YMR078C, strain ctf18, hits give low values 0.985 | S. cerevisiae deletion strains, locus YMR125W, strain sto1, hits give low values 0.974 | S. cerevisiae deletion strains, locus YMR129W, hits give low values 0.965 | S. cerevisiae deletion strains, locus YMR205C, strain PFK2, hits give low values 0.998 | S. cerevisiae deletion strains, locus YMR223W, strain ubp8, hits give low values 0.98 | S. cerevisiae deletion strains, locus YMR231W, strain pep5, hits give low values 0.992 | S. cerevisiae deletion strains, locus YMR263W, strain SAP30, hits give low values 0.992 | S. cerevisiae deletion strains, locus YMR307W, strain GAS1, hits give low values 1 | S. cerevisiae deletion strains, locus YNL067W, strain RPL9B, hits give low values 1.01 | S. cerevisiae deletion strains, locus YNL071W, strain lat1, hits give low values 0.988 | S. cerevisiae deletion strains, locus YNL128W, strain TEP1, hits give low values 0.965 | S. cerevisiae deletion strains, locus YNL153C, strain GIM3, hits give low values 1.01 | S. cerevisiae deletion strains, locus YNL183C, strain NPR1, hits give low values 0.933 | S. cerevisiae deletion strains, locus YNL209W, strain ssb2, hits give low values 0.992 | S. cerevisiae deletion strains, locus YNL233W, strain BNI4, hits give low values 1.01 | S. cerevisiae deletion strains, locus YNL248C, strain rpa49, hits give low values 0.919 | S. cerevisiae deletion strains, locus YNL250W, strain rad50, hits give low values 0.972 | S. cerevisiae deletion strains, locus YNL271C, strain bni1, hits give low values 0.987 | S. cerevisiae deletion strains, locus YNL298W, strain CLA4, hits give low values 0.959 | S. cerevisiae deletion strains, locus YNL307C, strain MCK1, hits give low values 0.996 | S. cerevisiae deletion strains, locus YNL322C, strain KRE1 (second series), hits give low values 0.939 | S. cerevisiae deletion strains, locus YNL322C, strain KRE1, hits give low values 0.994 | S. cerevisiae deletion strains, locus YNR049C, strain mso1, hits give low values 0.959 | S. cerevisiae deletion strains, locus YNR052C, strain pop2, hits give low values 0.984 | S. cerevisiae deletion strains, locus YOL006C, strain TOP1, hits give low values 0.997 | S. cerevisiae deletion strains, locus YOL012C, strain htz1 1.15 | S. cerevisiae deletion strains, locus YOL147C, strain pex11, hits give low values 0.999 | S. cerevisiae deletion strains, locus YOR001W, strain rrp6, hits give low values 1.03 | S. cerevisiae deletion strains, locus YOR061W, strain CKA2, hits give low values 0.972 | S. cerevisiae deletion strains, locus YOR069W, strain VPS5, hits give low values 0.993 | S. cerevisiae deletion strains, locus YOR070C, strain gyp1, hits give low values 0.986 | S. cerevisiae deletion strains, locus YOR080W, strain dia2, hits give low values 0.973 | S. cerevisiae deletion strains, locus YOR083W, strain WHI5, hits give low values 0.92 | S. cerevisiae deletion strains, locus YOR106W, strain vam3, hits give low values 0.919 | S. cerevisiae deletion strains, locus YOR136W, strain idh2, hits give low values 0.978 | S. cerevisiae deletion strains, locus YOR144C, strain elg1, hits give low values 0.991 | S. cerevisiae deletion strains, locus YOR184W, strain ser1, hits give low values 0.978 | S. cerevisiae deletion strains, locus YOR231W, strain MKK1, hits give low values 0.966 | S. cerevisiae deletion strains, locus YOR265W, strain rbl2, hits give low values 0.988 | S. cerevisiae deletion strains, locus YOR270C, strain vph1, hits give low values 0.94 | S. cerevisiae deletion strains, locus YOR290C, strain snf2, hits give low values 0.955 | S. cerevisiae deletion strains, locus YOR316C, strain cot1, hits give low values 0.984 | S. cerevisiae deletion strains, locus YPL051W, strain arl3, hits give low values 0.97 | S. cerevisiae deletion strains, locus YPL055C, strain LGE1, hits give low values 0.998 | S. cerevisiae deletion strains, locus YPL078C, strain atp4, hits give low values 0.955 | S. cerevisiae deletion strains, locus YPL106C, strain sse1, hits give low values 0.955 | S. cerevisiae deletion strains, locus YPL240C, strain hsp82, hits give low values 0.987 | S. cerevisiae deletion strains, locus YPL241C, strain CIN2, hits give low values 0.989 | S. cerevisiae deletion strains, locus YPL256C, strain CLN2, hits give low values 0.973 | S. cerevisiae deletion strains, locus YPR119W, strain clb2, hits give low values 0.978 | S. cerevisiae deletion strains, locus YPR141C, strain kar3, hits give low values 0.975 | S. cerevisiae deletion strains, locus YPR163C, strain tif3, hits give low values 0.993 | S. cerevisiae deletion strains, locus YPR167C, strain met16, hits give low values 0.986 | S. cerevisiae deletion strains, strain wtn01, hits give low values 0.997 | S. cerevisiae strains, strain wild type, hits give low values 0.984

Source: PubChem BioAssay AID1159580 (chemical genetic matrix, 2015)
